Assay results published in PubChem BioAssay AID602144 (Vanderbilt Specialized Chemistry Center, 2011).
Activity calls are given as the source filed them. Cut-off read from the data, not from the text of the source: active = remaining activity below about 50%; inactive = the rest.

Target: Phospholipase D1 (Homo sapiens) (UniProt Q13393)
Assay: cellular phospholipase D1 activity inhibition – Calu-1 cells, single concentration (AID 602144);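 note: tested at 200 nM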
Conditions: cellular PLD1 activity, stronger effect = lower value

Phospholipase D1 (Homo sapiens), sequence (Q13393 whole entry, looked up): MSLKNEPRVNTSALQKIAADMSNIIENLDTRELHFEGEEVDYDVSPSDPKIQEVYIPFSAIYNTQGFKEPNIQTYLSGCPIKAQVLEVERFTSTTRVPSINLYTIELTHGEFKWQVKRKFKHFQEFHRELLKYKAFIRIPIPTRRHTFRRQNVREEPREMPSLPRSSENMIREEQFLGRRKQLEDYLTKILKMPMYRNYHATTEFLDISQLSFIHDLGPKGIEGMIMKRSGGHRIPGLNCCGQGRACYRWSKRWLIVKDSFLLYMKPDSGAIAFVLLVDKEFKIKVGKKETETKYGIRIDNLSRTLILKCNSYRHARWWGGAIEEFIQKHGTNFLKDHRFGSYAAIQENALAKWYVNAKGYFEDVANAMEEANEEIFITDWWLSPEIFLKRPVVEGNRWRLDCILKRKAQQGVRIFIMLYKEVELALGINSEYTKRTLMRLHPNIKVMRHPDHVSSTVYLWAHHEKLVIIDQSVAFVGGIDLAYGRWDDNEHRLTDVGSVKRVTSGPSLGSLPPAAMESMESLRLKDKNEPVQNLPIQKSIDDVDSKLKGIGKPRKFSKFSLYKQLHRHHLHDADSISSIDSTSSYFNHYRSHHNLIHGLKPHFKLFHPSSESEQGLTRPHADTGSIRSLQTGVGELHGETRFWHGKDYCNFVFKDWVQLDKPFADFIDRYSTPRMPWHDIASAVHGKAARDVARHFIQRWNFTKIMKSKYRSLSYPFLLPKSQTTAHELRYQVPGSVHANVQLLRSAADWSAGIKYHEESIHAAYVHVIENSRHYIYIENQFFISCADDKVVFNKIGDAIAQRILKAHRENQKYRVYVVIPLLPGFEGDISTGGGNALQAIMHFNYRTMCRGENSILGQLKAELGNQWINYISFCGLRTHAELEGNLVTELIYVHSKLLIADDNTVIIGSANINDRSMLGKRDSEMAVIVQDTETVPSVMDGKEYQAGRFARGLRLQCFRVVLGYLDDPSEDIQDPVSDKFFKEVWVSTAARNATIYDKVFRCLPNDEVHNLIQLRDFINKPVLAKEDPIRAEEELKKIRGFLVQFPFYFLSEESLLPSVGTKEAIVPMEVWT
Phospholipase D1 (Homo sapiens), sequence (Q13393 whole entry, looked up): as above

Compound | remaining activity
CN(CCN1CCC(n2c(=O)[nH]c3ccccc32)CC1)C(=O)c1ccc2ccccc2c1 | 75.5% (inactive)
O=C(NCCN1CCC2(CCc3ccccc32)CC1)[C@H]1C[C@@H]1c1ccccc1 | 125% (inactive)
O=C(NCCN1CCC(n2c(=O)[nH]c3ccccc32)CC1)c1cc2ccccc2c2c1ccc1ccccc12 | 102% (inactive)
C[C@H](CN1CCC2(CC1)CNc1ccccc12)NC(=O)c1cnc2ccccc2c1 | 55% (inactive)
O=C(NCCN1CCC(n2c(=O)[nH]c3ccccc32)CC1)c1cc(-c2ccccc2)no1 | 62.9% (inactive)
C[C@@H](CN1CCC(n2c(=O)[nH]c3cc(-c4ccsc4)ccc32)CC1)NC(=O)[C@H]1C[C@@H]1c1ccccc1 | 41.3% (active)
CC(C)C(=O)N[C@@H](C)CN1CCC(n2c(=O)[nH]c3ccccc32)CC1 | 104% (inactive)
CC1(C)[C@H]2CC[C@]1(CS(=O)(=O)NCCN1CCC(n3c(=O)[nH]c4ccccc43)CC1)C(=O)C2 | 121% (inactive)
O=C(NCCN1CCN(c2ccncc2)CC1)c1ccc(F)cc1O | 152% (inactive)
O=C(NCCN1CC=C(n2c(=O)[nH]c3ccccc32)CC1)[C@H]1C[C@@H]1c1ccccc1 | 85.3% (inactive)
C[C@@H](CN1CCC2(CC1)CN(S(C)(=O)=O)c1ccccc12)NC(=O)[C@H]1C[C@@H]1c1ccccc1 | 148% (inactive)
O=C(NCCN1CCN(c2ccccn2)CC1)c1ccc(Cl)cc1 | 153% (inactive)
C[C@@H](CN1CCC(n2c(=O)[nH]c3ccc(F)cc32)CC1)NC(=O)c1ccc(F)cc1 | 16% (active)
